Screening data deposited in PubChem BioAssay by The Scripps Research Institute Molecular Screening Center.
TEAD-YAP block – TEAD-YAP interaction inhibition; inhibition, % at 9.12 µM; HEK-TIYL cells, TEAD-Gal4/YAP UAS-luciferase luminescence; AID 1259422; hit rate 1.4% among 640,000; in the data active = inhibition above about 32%;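 note: 0% = median of test compound wells and 100% = reference inhibitor wells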
MITF primary – blocks human microphthalmia-associated transcription factor; hit rate 0.91% among 650,000; AlphaScreen MITF homodimerization, bead proximity signal; inhibition, % at 2.6 µM; AID 1259374; O75030; in the data active = inhibition above about 50%;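 note: 0% = vehicle wells with protein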
Target sequence (O75030 whole entry, looked up): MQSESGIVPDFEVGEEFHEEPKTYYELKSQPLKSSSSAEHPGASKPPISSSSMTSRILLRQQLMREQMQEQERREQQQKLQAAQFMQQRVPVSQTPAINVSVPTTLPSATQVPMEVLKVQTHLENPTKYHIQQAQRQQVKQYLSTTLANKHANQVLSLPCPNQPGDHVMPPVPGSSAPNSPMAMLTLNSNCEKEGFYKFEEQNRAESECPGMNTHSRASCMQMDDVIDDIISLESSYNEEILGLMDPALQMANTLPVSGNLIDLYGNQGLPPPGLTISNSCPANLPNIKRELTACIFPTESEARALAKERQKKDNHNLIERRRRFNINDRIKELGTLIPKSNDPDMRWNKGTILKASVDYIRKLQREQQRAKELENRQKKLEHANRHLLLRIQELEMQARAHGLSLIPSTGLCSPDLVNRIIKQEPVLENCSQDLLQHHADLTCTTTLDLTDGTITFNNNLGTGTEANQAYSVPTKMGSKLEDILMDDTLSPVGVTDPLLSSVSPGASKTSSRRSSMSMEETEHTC
GPR151 activ – human GPR151 activation; AID 1508602; hit rate 1% among 650,000; activation, % at 11.2 µM; PathHunter beta-arrestin GPR151 cells, luminescence; Q8TDV0; in the data active = activation above about 4.9%;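 note: 0% = median of compound wells and 100% = cells with positive control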
FBW7 activator – activators of human E3 ligase FBW7; hit rate 0.13% among 650,000; AID 1259310; normalized activity (activation), % at 26.1 µM; AlphaScreen FBW7–phospho-cyclin E peptide binding, activator screen; in the data active = normalized activity above about 1.9%;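 note: purified mutant Fbw7 with reduced substrate affinity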
GPR151 confirm – confirmation of human GPR151 activators. activation, % at 11.2 µM. shares compounds with GPR151 activ. AID 1508609. 6,700 tested, under 10 active. GPR151 PathHunter beta-arrestin cells, luminescence, 90 min; % of EA-reagent control over plate median;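 active = mean percent activation across replicates above the confirmation screen cutoff of 4.91%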
GPR119 counter – GPR119 activation, counter-screen for GPR151 activators. activation, % at 11.2 µM. shares compounds with GPR151 activ. AID 1508611. hit rate 0.3% among 6,700. GPR119 PathHunter beta-arrestin cells, luminescence, 90 min; 0 = compound-well median, 100 = enzyme-acceptor control;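 active = mean percent activation in the counterscreen above 29.09%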;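 note: counterscreen on off-target GPR119 to flag nonselective hits from the GPR151 activator screen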
The depositor's hits bear a star; / = no result shown; ! = not confirmed by another sample. Compounds with a hit are over-represented: about 3.4% of the library has one in this group of screens.

SMILES	TEAD-YAP block	MITF primary	GPR151 activ	FBW7 activator	GPR151 confirm	GPR119 counter
CCCN1CCC[C@@H]2Cc3[nH]ncc3C[C@H]21	-1	-1	7.8*!	0	1	-7
COc1cccc(C(c2c(O)[nH]c(=O)[nH]c2=O)N2CCCC(C)C2)c1OC (stereo unspecified)	4	17	19*	0	0	8
O=c1c2ccccc2nc(/C=C/c2ccccc2)n1-c1ccc(Cl)cc1	12	-19	4.9*	0	0	-6
CC1=NCCc2c1[nH]c1cc(O)ccc21	6	-3	5.0*!	0	3	1
COc1ccc(CN2CCN(Cc3cccc(C)c3)CC2)cc1	4	31	-2	0	/	/
COc1ccc(CN2CCN(CCO)CC2)cc1OC	-1	14	0	0	/	/
COc1ccc(CN2CCN(c3ccccc3)CC2)cc1	-3	5	2	0	/	/
CCOc1ccc(CN2CCN(C(C)C)C(CCO)C2)cc1 (stereo unspecified)	3	-3	2	0	/	/
COc1ccccc1N1CCN(Cc2ccc([N+](=O)[O-])cc2)CC1	8	37	5.5*	0	-1	8
COc1ccc(OCC(=O)N2CCN(Cc3cccc(OC)c3)CC2)cc1	11	43	3	0	/	/
C[C@@H]1O[C@H](C[N+](C)(C)C)C[C@H]1O	5	-1	5.9*!	0	0	6
COc1ccccc1CN1CCN(Cc2ccccc2F)CC1	-4	46	0	1	/	/
COc1cccc(CNC(=O)c2cn(Cc3ccccc3)c3cc(-c4cn[nH]c4)ccc23)c1	0	-3	2	0	/	/
COc1cc(C2C([N+](=O)[O-])=C(N)Oc3c2c(=O)oc2ccccc32)ccc1O (stereo unspecified)	26	3	5.7*	0	0	-4
CCN(Cc1ccccc1)C(=O)C(Cl)(Cl)Cl	5	2	6.0*	0	-1	2
CN(C)C(=O)Oc1ccc2ccccc2c1Br	7	0	-1	0	/	/
O=C(c1ccoc1)N1CCC2(CC1)OCc1ccccc1O2	11	9	1	0	/	/
Cc1[nH]c2c(Cl)ccc(Cl)c2c1CCN	-1	0	6.8*	0	0	1
Fc1ccc(NC(=S)NC2CN3CCC2CC3)cc1 (stereo unspecified)	1	2	0	0	/	/
N#Cc1ccc(NC(=O)CN2c3cccc4cccc(c34)S2(=O)=O)cc1Cl	17	19	5.2*	1	1	-3
N#Cc1ccc(NC(=O)CCl)cc1Cl	19	18	-1	0	/	/
CC(C)CC(=O)NC(OCc1ccccc1)C(Cl)(Cl)Cl (stereo unspecified)	3	18	0	0	/	/
